Screening data: PubChem, National Center for Advancing Translational Sciences (NCATS)
LASV entry inh – qHTS for Inhibitors of binding or entry into cells for Lassa Virus; Lassa virus pseudotype entry inhibition, cell reporter; Potency, µM (series often up to 37.9 µM), for inactives: at the top dose activity change, negative = inhibition, hits mostly inhibitors; 1.2% of 300,000 active; AID 540256, 2011; calls by dose curve; tested in HEK293 cells; note: nearly all actives have a fitted effect of over 50% in size
MARV entry inh – qHTS for inhibitors of binding or entry into cells for Marburg Virus; Marburg virus pseudotyped entry inhibition, cell reporter; Potency, µM (doses to about 37.8 µM), without a hit: top-dose activity change, negative = inhibition, hits mostly inhibitors; 1.8% of 300,000 active; AID 540276, 2011; calls by dose curve; tested in HEK293 cells
VACV mCherry inh – qHTS for Stage-Specific Inhibitors of Vaccinia Orthopoxvirus: mCherry Reporter Primary qHTS | AID 720579, 2013 | Vaccinia virus mCherry reporter infection, fluorescence | Potency, µM (titrated, usually from 36.5 µM), for inactives: top-dose activity change, negative = inhibition, actives largely listed as inhibitors | 0.63% of 310,000 active; calls by dose curve; tested in A549 cells; note: nearly all actives have a fitted effect of over 35% in size
HCV inhibitor – qHTS Assay for Inhibitors of Hepatitis C Virus (HCV) | AID 651820, 2012 | 3.4% of 340,000 active | Potency, µM (top dose mostly 41.8 µM), without a hit: top-dose activity change, negative = inhibition, most hits filed as inhibitors | Huh7.5.1 HCVcc-Cre infection, luciferase reporter, 44 h; active = well fitted inhibition curve with a large enough effect; inconclusive = small, poorly fitted or top-dose-only effect, or another doubt; inactive = no such curve, though single readings can be large or run the other way
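Reporter virus HCVcc-Cre (~0.5 moi) infects cells exposed to compound; seeding density 1,000 cells/well with 4 h settling beforehand. Luminescence, 15 sec read, taken 44 h post-infection following a 15 min RT substrate incubation.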
VACV Venus inh – qHTS for Stage-Specific Inhibitors of Vaccinia Orthopoxvirus: Venus Reporter Primary qHTS. AID 720580, 2013. Potency, µM (top dose mostly 36.5 µM), for the others: at the top dose activity change, negative = inhibition, hits mostly inhibitors. 0.46% of 330,000 active. Vaccinia virus Venus reporter expression, fluorescence; calls by dose curve; tested in A549 cells; note: nearly all actives have a fitted effect of over 30% in size
Active calls of the source: *; [ ] = remark or other dose. In the library only some 4.6% were active in any assay of this set; here they are far more common. % is set by controls: 0 for no effect and ±100 for the full control effect; potency is the fitted concentration of half-maximal effect.

Screening Cc1csc(SCC(=O)NCC2Cc3cc(-c4cncnc4)ccc3O2)n1 (stereo not drawn) returned VACV mCherry inh -2.1% and VACV Venus inh -16.7%.
For COc1ccc(CC(=O)Nc2nc3ccccc3s2)cc1S(=O)(=O)N1CCOCC1 the results were LASV entry inh inconclusive, MARV entry inh inconclusive and HCV inhibitor 11.2µM*.
`COc1ccc(NC(=O)COc2ccccc2C#N)c(S(=O)(=O)N2CCCCC2)c1` gave LASV entry inh inconclusive, MARV entry inh inconclusive, HCV inhibitor 10µM* and VACV Venus inh inconclusive.
Screening O=C(NCc1ccc(F)cc1)C(=O)NCC(c1ccco1)S(=O)(=O)c1cccs1 (stereo not drawn) returned LASV entry inh -1.2%[46.1 µM], VACV mCherry inh -17.7% and VACV Venus inh -4.1%.
Screening COc1cccc(NC(=O)COC(=O)c2cc(S(=O)(=O)N3CCOCC3)ccc2C)c1 returned LASV entry inh -18.0%, MARV entry inh 17.8µM*, VACV mCherry inh inactive, HCV inhibitor -23.8% and VACV Venus inh -21.0%.
CCN(CC)CCCOc1cc2nc(N3CCCN(C)CC3)nc(NC3CCN(C)CC3)c2cc1OC was read as VACV mCherry inh 7.08µM* and VACV Venus inh 10µM*.
CCn1c(SCC(=O)N2CCCc3ccccc32)nc2ccccc2c1=O was read as LASV entry inh inconclusive, MARV entry inh inconclusive, VACV mCherry inh inconclusive, HCV inhibitor 5.01µM* and VACV Venus inh -24.6%.
For CCOc1ccc(S(=O)(=O)N(C)c2ccc(OCC(=O)Nc3ccc4[nH]c(=O)[nH]c4c3)cc2)cc1 the results were LASV entry inh -15.1%, MARV entry inh 10.2%, HCV inhibitor 0.4% and VACV Venus inh 0.1%.
CCCCCC1=C(C(=O)OC)C(C(=O)OCC)N(S(=O)(=O)C(F)(F)F)c2ccccc21 (stereo not drawn) was read as VACV mCherry inh inactive, HCV inhibitor 11.2µM* and VACV Venus inh -16.4%.
Screening CCc1cccc(C)c1NC(=O)Cn1c(=O)cc(C)c2c(C)nn(-c3cccc(F)c3)c21 returned LASV entry inh -3.4%[46.1 µM], VACV mCherry inh -11.7% and VACV Venus inh -2.1%.
CCOc1ccc(N(CC)C(=O)c2cc3c(s2)-c2ccccc2OC3)cc1 was read as MARV entry inh 4.9%[46.1 µM], VACV mCherry inh -9.8% and VACV Venus inh -7.6%.
CN1CCN(c2ccc(NC(=O)Oc3ccccc3)cc2)CC1 was read as LASV entry inh 4.2%, MARV entry inh inconclusive, VACV mCherry inh -8.3%, HCV inhibitor 18.3% and VACV Venus inh -0.6%.
`Cc1ccc(S(=O)(=O)N(C)C)cc1-n1c(SCC(=O)Nc2ccc(F)cc2)nc2ccccc2c1=O` gave MARV entry inh -3.2% and HCV inhibitor inconclusive.
Cc1nnc(NC(=O)CSc2ccccc2N)s1 was read as HCV inhibitor -6.9%.
Screening C#CCOCCOCCOCCNc1nc(N2CCOCC2)nc(N2CCN(C(=O)CCCCCCCCCCNC(=O)Cn3cc(CCCCCN)nn3)CC2)n1 returned VACV mCherry inh inactive, HCV inhibitor 18.6% and VACV Venus inh -20.7%.
COc1cc(/C=C\C(=O)NCc2ccc3c(c2)cc(C)n3C)cc(OC)c1OC was read as LASV entry inh inconclusive, MARV entry inh 5.17µM*, VACV mCherry inh inactive, HCV inhibitor 5.0%[8.37 µM] and VACV Venus inh -3.0%.
For NC(C(=O)O)C(O)c1ccc(O)c(O)c1 (stereo not drawn) the results were LASV entry inh inconclusive and MARV entry inh 1.25µM*.
CN1CC(c2ccccc2)C2(SC(=S)N(Cc3ccco3)C2=O)C12C(=O)Nc1ccccc12 (stereo not drawn) was read as LASV entry inh inconclusive, MARV entry inh inconclusive and HCV inhibitor 7.08µM*.
